Measurements: PMC5540273 (PLoS ONE, 2017)

tested on: WNK4; conditions: concentration: 1 μM, replicates: in singlicate; n = 1
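Note: KINOMEscan kinase panel screen.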

SMILES | %Inh [%]
Cn1cnc2c(N)ncnc21 [SKF-97623] | 0
Cl.Cl.Cl.N#Cc1ccc(CCNc2nccc(-c3cccc(CN4CCNCC4)c3)n2)cc1 [GSK2137462] | 95.5
O=C1NC(=O)C(c2ccc(Cl)cc2)=C1Nc1ccc(O)cc1 [SB-340867] | 0
CC[C@@H]1CO[C@H](C(=O)Nc2ccccc2)CN1c1cc(-c2ccc3c(N)n[nH]c3c2)nc(NC)n1 [GSK2376236] | 0
Cc1c(Cn2c3ccccc3n3c(=O)cc(N4CCOCC4)nc23)cccc1C(F)(F)F [GSK2306394] | 0
CSc1ccc(-c2nc3n(c2-c2ccncc2)CCC3)cc1 [SKF-105561] | 3
Cc1ccc(-c2nc(Nc3ccncc3)c3ccccc3n2)s1 [GSK189015] | 0
Cc1ccc(NC(=O)Nc2ccc(Cl)cc2)cc1-c1ccc(C(=O)Nc2ccncc2)cc1 [GSK1398472] | 23
CC(C)c1ccc(O)cc1Nc1ccnc2ccc(C(F)(F)F)cc12 [GW482059] | 0
CC(C)c1cc(-c2ccc3c(N)n[nH]c3c2)nc(N)n1 [GSK2250882] | 0
Fc1ccc(-c2nc3n(c2-c2ccncc2)CCS3)cc1 [GI98581] | 2
Cc1cccc2c(-c3ccncn3)c(-c3ccc(F)cc3)nn12 [GW515532] | 0
COc1cccc(NC(=O)Nc2ccc(C)c(-c3ccc(C(=O)Nc4ccncc4)cc3)c2)c1 [GSK1398474] | 0
CNC(=O)c1ccc(C)c(-n2c(C)cc(OCc3ccc(F)cc3F)c(Br)c2=O)c1 | 0
Cc1ccc(NC(=O)c2ccc(Cl)cc2)cc1-c1ccc(C(=O)Nc2ccncc2)cc1 [GSK1398467] | 22
O=C(Nc1n[nH]c2nc(-c3cccs3)c(Br)cc12)C1CCCC1 [SB-743341] | 3
COc1ccc2cc(-c3nc(-c4ccccc4C(C)C)[nH]c3-c3ccncc3)ccc2c1 [SB-660566] | 0
COc1cc2ncnc(Nc3cccc(Br)c3)c2cc1OC.Cl [GI230329] | 16
O=c1cc(N2CCOCC2)nc2n(Cc3cccc(Cl)c3Cl)c3ccccc3n12 [GSK2299009] | 0

SMILES | %Inh [%]
CC(=O)c1c(C)c2cnc(Nc3ccn(C)n3)nc2n(C2CCCC2)c1=O | 0
CN1c2ccc(-c3ccc(C(N)=O)cc3)cc2-c2[nH]ncc2S1(=O)=O | 0
COc1ccc(Nc2nccc(NCCNC(=O)Nc3cc(C)ccc3C)n2)cc1 [GSK1379899] | 0
Nc1cccc(-c2ccc3c(N)n[nH]c3c2)n1 [GSK2192730] | 0
CNc1nc(-c2ccc3c(N)n[nH]c3c2)cc(N2C[C@@H](C(=O)Nc3ccccc3)CC[C@H]2C)n1 [GSK2298859] | 29
Cc1ccc(NC(=O)Nc2ccccc2F)cc1-c1ccc(C(=O)Nc2ccncc2)cc1 [GSK1398477] | 0
c1ccc(-c2ccnc3[nH]ccc23)cc1 [SB-693578] | 37
O=C(Nc1n[nH]c2nc(-c3cccs3)c(Br)cc12)C1CC1 [SB-735297] | 29
Cn1cncc1C(=O)NC1CCN(c2ccnc(Nc3ccc(F)cc3)n2)C1 (stereo not shown) [GSK1379717] | 0
COc1ccc(Nc2nccc(N3CCC(NC(=O)C(C)c4ccc(Cl)cc4)CC3)n2)cc1 (stereo not shown) [GSK1379812] | 19
CCc1ccc(-c2ccc3c(c2)-c2n[nH]cc2S(=O)(=O)N3C)cc1 | 0
CS(=O)(=O)CCNCc1nc(-c2ccc3ncnc(Nc4ccc(OCc5ccccc5)c(Cl)c4)c3c2)cs1.Cl [GW582764] | 60
Cc1ccc(NC(=O)Nc2ccc(Cl)c(C(F)(F)F)c2)cc1-c1ccc(C(=O)Nc2ccncc2)cc1 [GSK1398470] | 0
Fc1ccc(-c2nn3cccc(F)c3c2-c2ccncc2)cc1 [GW475620] | 9
CNc1nc(-c2ccc3c(N)n[nH]c3c2)cc(N2C[C@@H](C(=O)NC3CCCCC3)OC[C@H]2C)n1 [GSK2375584] | 41
Cn1cncc1-c1cc2c(Nc3ccc(OCc4ccccc4)cc3)ncnc2cn1 [GW281179] | 14
Fc1ccc(-c2nc[nH]c2-c2ccncc2)cc1 [SB-217360] | 2
COc1cccc(C2=C(Nc3cc(Cl)c(O)c(Cl)c3)C(=O)NC2=O)c1 [SB-390767] | 17
